Over roughly 4,500 sequences, “log2 normalized fluorescence” has its median near -0.34; the highest 2% begin near 3.3. This excerpt belongs to a sample that is enriched for the highest values.
These sequences were tested against MAX:MAX (p21) (human, UniProt P61244-2 1-151) (assay: protein-binding microarray (anti-MAX antibody); PBM: 15 mM Tris-HCl pH 7.5, 100 mM KCl, 0.075% NP40, 7.5 mM beta-mercaptoethanol, 375 ng/ul BSA, 8 ng/ul poly(dA-dT):(dA-dT), 550 ng complex, 60 min, room tempe; high values mean tight binding). Conditions: protein: recombinant; tags: 6xHis; chain copies: 2; label: 3' end of printed strand (linker) attached to glass slide; dsDNA, one strand shown.
MAX:MAX (p21), sequence (P61244 other isoform, or with tags, fused parts or gaps): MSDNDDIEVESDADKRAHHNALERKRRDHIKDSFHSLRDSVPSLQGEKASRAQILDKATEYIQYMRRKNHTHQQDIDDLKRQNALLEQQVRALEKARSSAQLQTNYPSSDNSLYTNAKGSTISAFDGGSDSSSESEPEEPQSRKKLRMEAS
Outline: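 A custom Agilent glass array held ~5000 unique 12-nt sequences in triplicate spots, made double-stranded by primer extension. His-tagged human MYC:MAX or MAX:MAX dimers (550 ng, produced in E. coli) were applied for 60 min at room temperature in Tris-KCl buffer, pH 7.5, with NP40, BSA and poly(dA-dT) competitor. Anti-MAX and secondary antibodies detected bound protein, with scanning at 543 nm, and binding is given as log2 normalized fluorescence.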

| Sequence | binding signal |
| --- | --- |
| CCGGCATACACGTGGTATTAATAGCTAAGATTACTATATCGACG | 3.25 log2 normalized fluorescence |
| CCGGCTGCCCCGTGGTATTAATAGCTAAGATTACTATATCGACG | 2.88 log2 normalized fluorescence |
| CCGGCTGACACGTGCCGTTAATAGCTAAGATTACTATATCGACG | 3.41 log2 normalized fluorescence |
| CCGGCTGACACGTGAGGTTAATAGCTAAGATTACTATATCGACG | 3.37 log2 normalized fluorescence |
| CCGGCTGAGCATCTGTATTAATAGCTAAGATTACTATATCGACG | 0.186 log2 normalized fluorescence |
| CCGGCAGCCACGTGGTATTAATAGCTAAGATTACTATATCGACG | 3.13 log2 normalized fluorescence |
| CCGGCTGACACGTATCATTAATAGCTAAGATTACTATATCGACG | 1.42 log2 normalized fluorescence |
| CCGGCTGACAGACCGTATTAATAGCTAAGATTACTATATCGACG | 0.179 log2 normalized fluorescence |
| CCGGCTGAGACTCCGTATTAATAGCTAAGATTACTATATCGACG | -0.692 log2 normalized fluorescence |
| CCGGCCGACACGTGATATTAATAGCTAAGATTACTATATCGACG | 3.43 log2 normalized fluorescence |
| CCGGCTGACAAATCGTATTAATAGCTAAGATTACTATATCGACG | -0.658 log2 normalized fluorescence |
| CCGGCTGACACGTGACTTTAATAGCTAAGATTACTATATCGACG | 3.21 log2 normalized fluorescence |
| CCGGCTGAACCCAGGTATTAATAGCTAAGATTACTATATCGACG | -0.34 log2 normalized fluorescence |
| CCGGCTGACACGTAACATTAATAGCTAAGATTACTATATCGACG | 1.37 log2 normalized fluorescence |
| CCGGCTTTCACTTGGTATTAATAGCTAAGATTACTATATCGACG | -0.636 log2 normalized fluorescence |
| CCGGCTCACACGTGATATTAATAGCTAAGATTACTATATCGACG | 3.31 log2 normalized fluorescence |
| CCGGCGTATACGTGGTATTAATAGCTAAGATTACTATATCGACG | 1.62 log2 normalized fluorescence |
| CCGGCTGACACGTGCACTTAATAGCTAAGATTACTATATCGACG | 3.13 log2 normalized fluorescence |
| CCGGCCGACACGTGCTATTAATAGCTAAGATTACTATATCGACG | 3.18 log2 normalized fluorescence |
| CCGGCTGACACGTGACGTTAATAGCTAAGATTACTATATCGACG | 3.23 log2 normalized fluorescence |
| CCGGCTGGCACGTGGTATTAATAGCTAAGATTACTATATCGACG | 3.26 log2 normalized fluorescence |
| CCGGCTGACACGTGAGCTTAATAGCTAAGATTACTATATCGACG | 3.09 log2 normalized fluorescence |
| CCGGCTGACACGTGATATTAATAGCTAAGATTACTATATCGACG | 3.05 log2 normalized fluorescence |
| CCGGCTGCCTCGTGGTATTAATAGCTAAGATTACTATATCGACG | 3.36 log2 normalized fluorescence |
| CCGGCTTACGCGTGGTATTAATAGCTAAGATTACTATATCGACG | 3.27 log2 normalized fluorescence |
| CCGGCTGAGACACGGTATTAATAGCTAAGATTACTATATCGACG | 0.481 log2 normalized fluorescence |
| CCGGCTGACAGAACGTATTAATAGCTAAGATTACTATATCGACG | -0.288 log2 normalized fluorescence |
| CCGGCTGAGGACTTGTATTAATAGCTAAGATTACTATATCGACG | -0.44 log2 normalized fluorescence |

| Sequence | binding signal |
| --- | --- |
| CCGGCTGAAGAACCGTATTAATAGCTAAGATTACTATATCGACG | -0.66 log2 normalized fluorescence |
| CCGGCTGAGACCCTGTATTAATAGCTAAGATTACTATATCGACG | -0.583 log2 normalized fluorescence |
| CCGGCTGATGGTAGGTATTAATAGCTAAGATTACTATATCGACG | 0.124 log2 normalized fluorescence |
| CCGGCGCAAACGTGGTATTAATAGCTAAGATTACTATATCGACG | 2.98 log2 normalized fluorescence |
| CCGGCTGATCAGAGGTATTAATAGCTAAGATTACTATATCGACG | -0.421 log2 normalized fluorescence |
| CCGGCTAACACGTAGTATTAATAGCTAAGATTACTATATCGACG | 1.92 log2 normalized fluorescence |
| CCGGCTGATAGTGGGTATTAATAGCTAAGATTACTATATCGACG | -0.372 log2 normalized fluorescence |
| CCGGCTGCCGCGTGGTATTAATAGCTAAGATTACTATATCGACG | 3.21 log2 normalized fluorescence |
| CCGGCTGAATGTCTGTATTAATAGCTAAGATTACTATATCGACG | 0.29 log2 normalized fluorescence |
| CCGGCTGATTGGATGTATTAATAGCTAAGATTACTATATCGACG | -0.659 log2 normalized fluorescence |
| CCGGCTGATGTCCAGTATTAATAGCTAAGATTACTATATCGACG | -0.249 log2 normalized fluorescence |
| CCGGCTGACCTGTGGTATTAATAGCTAAGATTACTATATCGACG | 0.594 log2 normalized fluorescence |
| CCGGCTGAACCCTCGTATTAATAGCTAAGATTACTATATCGACG | 0.0153 log2 normalized fluorescence |
| CCGGCCGCCACGTGGTCTTAATAGCTAAGATTACTATATCGACG | 3.44 log2 normalized fluorescence |
| CCGGCTGATCGTGTGTATTAATAGCTAAGATTACTATATCGACG | 1.12 log2 normalized fluorescence |
| CCGGCTGACACGTAGCTTTAATAGCTAAGATTACTATATCGACG | 1.51 log2 normalized fluorescence |
| CCGGCTGATCGTCAGTATTAATAGCTAAGATTACTATATCGACG | -0.695 log2 normalized fluorescence |
| CCGGCTTAATCGTGGTATTAATAGCTAAGATTACTATATCGACG | 1.43 log2 normalized fluorescence |
| CCGGCTGAGGAACCGTATTAATAGCTAAGATTACTATATCGACG | -0.709 log2 normalized fluorescence |
| CCGGCTGGCACGTGGTTTTAATAGCTAAGATTACTATATCGACG | 3.33 log2 normalized fluorescence |
| CCGGCTGGCACGTCGGATTAATAGCTAAGATTACTATATCGACG | 1.33 log2 normalized fluorescence |
| CCGGCTCACACGAGGTTTTAATAGCTAAGATTACTATATCGACG | 3.32 log2 normalized fluorescence |
| CCGGCGGACGCGTGGTATTAATAGCTAAGATTACTATATCGACG | 3.14 log2 normalized fluorescence |
| CCGGCTGCCACGTGGTGTTAATAGCTAAGATTACTATATCGACG | 3.07 log2 normalized fluorescence |
| CCGGCTGACTCAAGGTATTAATAGCTAAGATTACTATATCGACG | 0.208 log2 normalized fluorescence |
| CCGGCTGACACACGTTATTAATAGCTAAGATTACTATATCGACG | 2.37 log2 normalized fluorescence |
| CCGGCCAACACGTGGTATTAATAGCTAAGATTACTATATCGACG | 3.22 log2 normalized fluorescence |

— publication PMC5515408, “Sequence-specific DNA binding by MYC/MAX to low-affinity non-E-box motifs”
